Measured values published in the supplement of paper PMC11732987, “Enantioselective OTUD7B fragment discovery through chemoproteomics screening and high-throughput optimisation” (Communications Chemistry, 2025).

Legend:
Assay in all cases: log2 ratio of Biotin-Ahx-Ub-VS probe labelling (fragment/DMSO); higher = less target engagement (more negative = stronger competition), active = hit call of the paper (q ≤ 0.05, log2 ratio ≤ -1)
Details in all cases: compound concentration: 200 uM; treatment time: 3 h
[1] = target: USP34 (UniProt Q70CQ2)
Sequence of USP34 (Q70CQ2 whole entry, the tested form may be a part): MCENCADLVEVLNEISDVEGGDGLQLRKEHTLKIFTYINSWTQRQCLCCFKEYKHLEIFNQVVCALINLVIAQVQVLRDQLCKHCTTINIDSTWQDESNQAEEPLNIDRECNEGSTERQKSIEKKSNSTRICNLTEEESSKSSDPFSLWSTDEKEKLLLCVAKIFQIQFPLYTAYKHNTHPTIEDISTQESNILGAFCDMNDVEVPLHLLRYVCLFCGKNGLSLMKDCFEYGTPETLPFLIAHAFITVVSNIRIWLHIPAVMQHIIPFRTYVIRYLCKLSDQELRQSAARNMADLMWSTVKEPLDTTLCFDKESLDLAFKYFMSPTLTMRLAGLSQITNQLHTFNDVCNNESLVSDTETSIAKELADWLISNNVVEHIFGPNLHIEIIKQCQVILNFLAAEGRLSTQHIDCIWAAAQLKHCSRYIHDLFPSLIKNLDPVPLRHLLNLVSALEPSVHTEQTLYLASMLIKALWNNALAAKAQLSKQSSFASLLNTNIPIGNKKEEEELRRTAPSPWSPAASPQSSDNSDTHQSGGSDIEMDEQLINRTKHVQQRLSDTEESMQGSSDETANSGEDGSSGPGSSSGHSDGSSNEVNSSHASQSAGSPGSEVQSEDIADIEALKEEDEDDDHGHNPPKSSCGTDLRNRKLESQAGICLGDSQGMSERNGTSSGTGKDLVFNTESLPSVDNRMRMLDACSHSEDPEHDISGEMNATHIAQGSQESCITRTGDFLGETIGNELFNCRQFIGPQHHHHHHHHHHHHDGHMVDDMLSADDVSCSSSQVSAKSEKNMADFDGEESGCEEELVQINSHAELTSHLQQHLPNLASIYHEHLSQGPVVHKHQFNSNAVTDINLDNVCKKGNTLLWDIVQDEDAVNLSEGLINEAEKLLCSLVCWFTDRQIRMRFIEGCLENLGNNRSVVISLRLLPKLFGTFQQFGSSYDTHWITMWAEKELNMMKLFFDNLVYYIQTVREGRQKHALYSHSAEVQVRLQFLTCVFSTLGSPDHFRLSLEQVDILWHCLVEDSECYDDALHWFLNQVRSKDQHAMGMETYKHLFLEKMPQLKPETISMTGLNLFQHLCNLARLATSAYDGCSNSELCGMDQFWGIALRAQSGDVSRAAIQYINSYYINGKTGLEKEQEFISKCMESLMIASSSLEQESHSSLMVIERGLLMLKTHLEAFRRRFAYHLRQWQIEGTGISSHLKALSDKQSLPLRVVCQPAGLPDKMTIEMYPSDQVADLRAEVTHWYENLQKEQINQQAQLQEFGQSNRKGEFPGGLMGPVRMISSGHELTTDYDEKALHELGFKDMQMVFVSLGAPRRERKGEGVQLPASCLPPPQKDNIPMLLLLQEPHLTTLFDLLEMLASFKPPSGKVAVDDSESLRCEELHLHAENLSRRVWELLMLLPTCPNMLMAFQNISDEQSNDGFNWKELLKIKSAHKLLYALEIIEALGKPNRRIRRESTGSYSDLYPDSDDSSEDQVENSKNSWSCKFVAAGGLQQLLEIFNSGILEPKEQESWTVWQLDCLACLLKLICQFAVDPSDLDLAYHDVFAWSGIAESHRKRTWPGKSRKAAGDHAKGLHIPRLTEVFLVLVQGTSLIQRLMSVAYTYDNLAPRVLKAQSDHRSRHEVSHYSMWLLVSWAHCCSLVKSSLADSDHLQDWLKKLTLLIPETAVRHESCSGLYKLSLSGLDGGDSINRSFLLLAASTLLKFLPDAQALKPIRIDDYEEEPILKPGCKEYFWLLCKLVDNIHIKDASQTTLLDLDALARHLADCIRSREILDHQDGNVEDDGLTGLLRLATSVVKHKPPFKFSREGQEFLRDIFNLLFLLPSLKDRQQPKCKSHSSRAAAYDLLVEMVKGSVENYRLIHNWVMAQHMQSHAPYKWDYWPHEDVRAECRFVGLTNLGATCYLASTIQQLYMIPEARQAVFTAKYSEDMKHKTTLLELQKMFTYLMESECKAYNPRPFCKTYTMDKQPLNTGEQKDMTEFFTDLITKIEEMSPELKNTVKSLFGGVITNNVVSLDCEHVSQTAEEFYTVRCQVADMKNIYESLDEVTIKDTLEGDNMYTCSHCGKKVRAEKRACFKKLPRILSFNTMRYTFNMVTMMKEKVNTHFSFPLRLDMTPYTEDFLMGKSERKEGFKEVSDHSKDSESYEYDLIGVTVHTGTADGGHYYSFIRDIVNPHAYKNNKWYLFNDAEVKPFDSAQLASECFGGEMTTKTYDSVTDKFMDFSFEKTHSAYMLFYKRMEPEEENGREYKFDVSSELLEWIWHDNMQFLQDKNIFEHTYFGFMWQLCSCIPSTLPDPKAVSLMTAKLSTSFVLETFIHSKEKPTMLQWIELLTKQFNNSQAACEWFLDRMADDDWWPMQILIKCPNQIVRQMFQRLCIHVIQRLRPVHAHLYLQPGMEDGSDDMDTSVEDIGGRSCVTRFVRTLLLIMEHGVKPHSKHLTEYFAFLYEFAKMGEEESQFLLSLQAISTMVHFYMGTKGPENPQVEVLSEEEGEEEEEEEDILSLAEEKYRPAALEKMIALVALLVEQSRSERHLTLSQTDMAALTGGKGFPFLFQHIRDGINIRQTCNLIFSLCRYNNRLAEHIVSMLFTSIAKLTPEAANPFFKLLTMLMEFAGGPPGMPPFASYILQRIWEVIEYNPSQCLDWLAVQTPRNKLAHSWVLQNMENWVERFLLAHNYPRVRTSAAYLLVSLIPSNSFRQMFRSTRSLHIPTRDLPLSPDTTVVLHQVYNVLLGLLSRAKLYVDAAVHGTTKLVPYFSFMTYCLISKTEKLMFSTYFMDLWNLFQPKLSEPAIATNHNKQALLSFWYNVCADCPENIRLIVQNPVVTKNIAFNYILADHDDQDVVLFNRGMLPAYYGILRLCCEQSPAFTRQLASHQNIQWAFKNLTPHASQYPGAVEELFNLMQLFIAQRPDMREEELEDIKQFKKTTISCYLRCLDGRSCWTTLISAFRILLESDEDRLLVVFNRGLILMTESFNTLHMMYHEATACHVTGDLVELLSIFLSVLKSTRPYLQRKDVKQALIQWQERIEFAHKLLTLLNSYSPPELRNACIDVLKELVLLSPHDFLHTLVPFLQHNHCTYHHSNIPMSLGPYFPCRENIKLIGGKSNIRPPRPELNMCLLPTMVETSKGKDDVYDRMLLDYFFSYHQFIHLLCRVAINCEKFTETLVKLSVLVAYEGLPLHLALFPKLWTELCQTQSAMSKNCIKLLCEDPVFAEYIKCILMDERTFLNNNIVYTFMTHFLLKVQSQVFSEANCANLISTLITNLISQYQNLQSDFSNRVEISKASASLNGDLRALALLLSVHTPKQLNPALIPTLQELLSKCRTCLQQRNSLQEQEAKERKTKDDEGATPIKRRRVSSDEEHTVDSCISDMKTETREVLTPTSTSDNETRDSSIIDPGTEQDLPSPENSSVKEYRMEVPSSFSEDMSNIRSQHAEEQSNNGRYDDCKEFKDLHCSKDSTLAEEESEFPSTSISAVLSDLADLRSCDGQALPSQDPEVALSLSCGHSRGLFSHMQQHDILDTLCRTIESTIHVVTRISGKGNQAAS
Summary of the method: (§1)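 Labelled DUBs from HEK293T lysate were NeutrAvidin-enriched, digested with LysC and trypsin, and run by diaPASEF LC-MS/MS. Before that, each 495 µg sample in Tris/CHAPS/IGEPAL buffer with protease inhibitors was treated in triplicate with fragment at 200 µM or vehicle for 3 h, then with Biotin-Ahx-Ub-VS at 0.5 µM final for 1 h. Values are average log2 ratios of fragment over vehicle by unpaired t-test, based on global-median-normalised Spectronaut label-free quantities from proteins with ≥2 unique peptides.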

[2] = target: T1, USP36 (UniProt Q9P275)
T1 sequence (whole entry): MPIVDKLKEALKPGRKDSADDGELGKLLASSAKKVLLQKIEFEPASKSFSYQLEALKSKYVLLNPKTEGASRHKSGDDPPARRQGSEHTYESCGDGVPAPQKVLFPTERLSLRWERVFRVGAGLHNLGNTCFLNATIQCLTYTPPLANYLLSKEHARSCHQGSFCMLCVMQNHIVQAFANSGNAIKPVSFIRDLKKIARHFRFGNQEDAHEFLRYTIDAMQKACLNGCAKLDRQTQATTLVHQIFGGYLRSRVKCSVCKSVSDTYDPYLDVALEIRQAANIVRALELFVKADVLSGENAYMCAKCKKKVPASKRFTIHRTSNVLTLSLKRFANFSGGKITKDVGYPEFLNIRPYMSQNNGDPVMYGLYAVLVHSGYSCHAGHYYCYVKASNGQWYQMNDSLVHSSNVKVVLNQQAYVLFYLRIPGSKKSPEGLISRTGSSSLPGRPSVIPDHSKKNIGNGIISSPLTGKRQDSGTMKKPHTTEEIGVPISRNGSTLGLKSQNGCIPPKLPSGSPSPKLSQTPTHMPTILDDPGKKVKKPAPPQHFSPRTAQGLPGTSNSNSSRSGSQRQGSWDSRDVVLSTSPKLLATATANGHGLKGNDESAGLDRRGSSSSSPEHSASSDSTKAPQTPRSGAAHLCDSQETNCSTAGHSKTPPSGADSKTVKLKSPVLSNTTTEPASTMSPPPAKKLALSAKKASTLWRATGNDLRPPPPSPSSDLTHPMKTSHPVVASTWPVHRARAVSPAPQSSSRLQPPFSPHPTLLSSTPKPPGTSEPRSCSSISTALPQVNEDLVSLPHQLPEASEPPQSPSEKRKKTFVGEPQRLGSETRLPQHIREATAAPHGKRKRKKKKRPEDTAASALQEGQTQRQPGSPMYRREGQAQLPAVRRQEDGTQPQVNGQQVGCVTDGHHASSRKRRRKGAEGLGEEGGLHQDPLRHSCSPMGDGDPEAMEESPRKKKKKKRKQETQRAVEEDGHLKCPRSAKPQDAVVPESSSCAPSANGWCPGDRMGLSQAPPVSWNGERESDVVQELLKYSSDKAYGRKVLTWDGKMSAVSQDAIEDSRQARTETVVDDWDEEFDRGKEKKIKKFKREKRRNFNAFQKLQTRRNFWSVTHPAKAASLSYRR
Summary of the method: as §1

[3] = target: T2, USP38 (UniProt Q8NB14)
T2 sequence (whole entry): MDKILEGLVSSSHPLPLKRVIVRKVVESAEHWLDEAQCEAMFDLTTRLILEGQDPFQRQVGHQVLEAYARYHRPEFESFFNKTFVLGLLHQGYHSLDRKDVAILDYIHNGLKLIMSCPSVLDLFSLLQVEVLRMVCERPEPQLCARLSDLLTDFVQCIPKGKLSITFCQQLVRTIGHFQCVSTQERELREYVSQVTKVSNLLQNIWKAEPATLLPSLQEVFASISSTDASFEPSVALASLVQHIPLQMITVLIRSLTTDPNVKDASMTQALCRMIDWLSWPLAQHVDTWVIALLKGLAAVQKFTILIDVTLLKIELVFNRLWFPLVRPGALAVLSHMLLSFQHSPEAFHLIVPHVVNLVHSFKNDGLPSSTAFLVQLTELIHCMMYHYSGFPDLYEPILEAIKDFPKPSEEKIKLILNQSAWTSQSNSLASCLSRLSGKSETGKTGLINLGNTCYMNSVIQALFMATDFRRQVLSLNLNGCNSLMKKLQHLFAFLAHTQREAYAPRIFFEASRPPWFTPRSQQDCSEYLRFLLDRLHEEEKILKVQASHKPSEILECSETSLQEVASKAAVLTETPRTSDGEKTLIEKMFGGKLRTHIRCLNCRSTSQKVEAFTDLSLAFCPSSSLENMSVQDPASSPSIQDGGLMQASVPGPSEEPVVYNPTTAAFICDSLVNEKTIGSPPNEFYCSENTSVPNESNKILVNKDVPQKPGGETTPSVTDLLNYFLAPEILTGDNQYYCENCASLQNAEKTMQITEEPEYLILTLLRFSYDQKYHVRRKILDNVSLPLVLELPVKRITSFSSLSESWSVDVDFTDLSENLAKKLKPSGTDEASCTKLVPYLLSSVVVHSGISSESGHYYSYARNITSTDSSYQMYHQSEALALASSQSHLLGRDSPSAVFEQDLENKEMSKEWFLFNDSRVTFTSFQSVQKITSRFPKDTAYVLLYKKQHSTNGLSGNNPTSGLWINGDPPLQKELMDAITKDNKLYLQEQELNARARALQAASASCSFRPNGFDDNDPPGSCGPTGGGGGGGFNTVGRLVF
Summary of the method: as §1

[4] = target: T3, USP39 (UniProt Q53GS9)
T3 sequence (whole entry): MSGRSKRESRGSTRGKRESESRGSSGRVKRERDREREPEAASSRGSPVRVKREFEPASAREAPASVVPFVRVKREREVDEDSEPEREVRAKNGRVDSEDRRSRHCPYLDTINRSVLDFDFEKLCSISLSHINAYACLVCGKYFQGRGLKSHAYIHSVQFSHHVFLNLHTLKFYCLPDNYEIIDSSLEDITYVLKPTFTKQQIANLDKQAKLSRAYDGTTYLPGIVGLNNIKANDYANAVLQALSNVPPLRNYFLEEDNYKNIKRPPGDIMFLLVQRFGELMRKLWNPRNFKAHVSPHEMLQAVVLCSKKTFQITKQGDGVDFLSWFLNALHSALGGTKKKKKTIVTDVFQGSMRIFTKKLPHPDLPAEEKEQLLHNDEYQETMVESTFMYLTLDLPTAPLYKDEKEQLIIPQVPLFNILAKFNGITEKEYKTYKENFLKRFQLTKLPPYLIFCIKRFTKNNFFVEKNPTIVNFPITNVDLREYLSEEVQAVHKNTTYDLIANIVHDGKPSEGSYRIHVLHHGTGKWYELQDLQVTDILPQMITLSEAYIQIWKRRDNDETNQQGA
Summary of the method: as §1

[5] = target: T4, USP4 (UniProt Q13107)
T4 sequence (whole entry): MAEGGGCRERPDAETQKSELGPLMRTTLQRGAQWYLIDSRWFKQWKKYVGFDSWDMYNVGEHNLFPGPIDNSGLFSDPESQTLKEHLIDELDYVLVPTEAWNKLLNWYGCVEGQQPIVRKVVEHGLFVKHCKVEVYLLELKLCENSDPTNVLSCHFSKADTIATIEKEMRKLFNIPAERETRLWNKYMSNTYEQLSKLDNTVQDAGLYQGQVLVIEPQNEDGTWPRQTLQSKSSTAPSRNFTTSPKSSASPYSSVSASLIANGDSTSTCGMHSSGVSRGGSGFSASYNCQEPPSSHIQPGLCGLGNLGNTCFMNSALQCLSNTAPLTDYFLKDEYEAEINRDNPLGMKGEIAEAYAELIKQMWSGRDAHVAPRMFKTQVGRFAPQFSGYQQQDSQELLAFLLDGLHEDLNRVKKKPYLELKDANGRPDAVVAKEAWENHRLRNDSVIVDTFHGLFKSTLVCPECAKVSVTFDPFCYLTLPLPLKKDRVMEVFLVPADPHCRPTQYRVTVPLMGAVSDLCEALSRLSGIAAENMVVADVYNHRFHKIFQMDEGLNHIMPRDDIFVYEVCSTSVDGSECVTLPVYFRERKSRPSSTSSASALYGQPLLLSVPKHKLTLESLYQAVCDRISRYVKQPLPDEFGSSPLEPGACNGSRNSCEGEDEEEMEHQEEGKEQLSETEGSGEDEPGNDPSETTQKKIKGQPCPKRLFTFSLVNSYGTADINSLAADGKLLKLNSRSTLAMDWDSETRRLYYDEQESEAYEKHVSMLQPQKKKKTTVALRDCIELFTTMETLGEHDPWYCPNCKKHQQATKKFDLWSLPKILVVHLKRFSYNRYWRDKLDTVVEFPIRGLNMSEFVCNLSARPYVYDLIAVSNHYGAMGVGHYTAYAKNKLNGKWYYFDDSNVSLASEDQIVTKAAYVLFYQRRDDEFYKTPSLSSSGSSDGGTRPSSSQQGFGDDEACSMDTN
Summary of the method: as §1

Measured: log2 ratio of Biotin-Ahx-Ub-VS probe labelling

O=C(CCl)NCCC1=CCCCC1
inactive: [1] 0.0934 | [2] -0.119 | [3] -0.0475 | [4] 0.131 | [5] 0.0999
